Experimental data as given in the supplement of paper PMC8975748.
Where a name gives a salt, the structure may show the parent alone.

tested on: Saccharomyces cerevisiae BY4741 SeMeCo community; assay: z-score of subpopulation abundance vs DMSO median, subpopulation auxotrophic for U; higher = larger share of this subpopulation than in DMSO controls; conditions: 10 µM; 24 h; SM minimal medium; subpopulation (auxotrophy): U
Method: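 Fluorescent four-plasmid SeMeCo (self-establishing metabolically cooperating S. cerevisiae BY4741 community; plasmids pH-mRuby2, pL-mWasabi, pU-eCFP, pM-TagRFP657) was grown 24 h in minimal SM medium with each Selleck FDA-approved drug at 10 µM in 384-well plates. Cells were fixed and imaged by high-content confocal microscopy. For each auxotrophic subpopulation (and the prototroph), a z-score gives the deviation from the DMSO vehicle-control population median.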

Row | Structure (SMILES) | z-score of subpopulation abundance
1 | Cc1cnc(NC(=O)C2=C(O)c3ccccc3S(=O)(=O)N2C)s1 [Meloxicam] | -0.19
2 | Nc1ccc(S(=O)(=O)Nc2ncccn2)cc1 [Sulfadiazine] | -0.28
3 | CCCN[C@H]1CCc2nc(N)sc2C1 [Pramipexole] | 0.72
4 | CC1=C(C(=O)O)N2C(=O)[C@@H](NC(=O)[C@H](N)c3ccc(O)cc3)[C@H]2SC1 [Cefadroxil hydrate] | -0.62
5 | C[C@@H](c1nc(-c2ccc(C#N)cc2)cs1)[C@](O)(Cn1cncn1)c1cc(F)ccc1F [Isavuconazole] | -1.5
6 | NC(=O)[C@@H]1CC[C@@H]2CN1C(=O)N2OS(=O)(=O)O [Avibactam sodium] | 0.13
7 | CN1CCCN=C1/C=C/c1cccc(O)c1 [Oxantel Pamoate] | -1.1
8 | CC(NCCC(c1ccccc1)c1ccccc1)c1ccccc1 (stereo not given) [Fendiline hydrochloride] | -0.43
9 | O=C(c1ccc(OCCN2CCCCC2)cc1)c1c(-c2ccc(O)cc2)sc2cc(O)ccc12 [Raloxifene] | -1.73
10 | C#C[C@]1(O)CC[C@H]2[C@@H]3CCC4=CCCC[C@@H]4[C@H]3CC[C@@]21C [Lynestrenol] | 1.07
11 | C=C[C@H]1CN2CC[C@H]1C[C@H]2[C@H](O)c1ccnc2ccc(OC)cc12 [Quinine HCl Dihydrate] | 0.16
12 | CCOc1cc(N)c([N+](=O)[O-])cc1C(=O)NC1CCN(CC2CC=CCC2)CC1 (stereo not given) [Cinitapride Hydrogen Tartrate] | 1.07
13 | CN(CCN1CCC(OC(=O)Nc2ccccc2-c2ccccc2)CC1)C(=O)c1ccc(CN2CCC(C(N)=O)CC2)cc1 [Revefenacin] | 0.17
14 | CC(C)C(=O)Oc1ccc(CO)cc1[C@H](CCN(C(C)C)C(C)C)c1ccccc1 [Fesoterodine Fumarate] | 0.1
15 | CO/N=C1\C[C@]2(C[C@@H]3C[C@@H](C/C=C(\C)C[C@@H](C)/C=C/C=C4\CO[C@@H]5[C@H](O)C(C)=C[C@@H](C(=O)O3)[C@]45O)O2)O[C@H](/C(C)=C/C(C)C)[C@H]1C [Moxidectin] | 0.66
16 | COc1ccc2c(c1)c(CC(=O)OCC(=O)O)c(C)n2C(=O)c1ccc(Cl)cc1 [Acemetacin] | -0.02
17 | NC[C@@H]1O[C@H](O[C@H]2[C@@H](O)[C@H](O[C@@H]3[C@@H](O)[C@H](N)C[C@H](N)[C@H]3O[C@H]3O[C@H](CO)[C@@H](O)[C@H](O)[C@H]3N)O[C@@H]2CO)[C@H](N)[C@@H](O)[C@@H]1O [Paromomycin Sulfate] | -0.06
18 | CO/N=C(\C(=O)N[C@@H]1C(=O)N2C(C(=O)O)=C(Cn3ccc(=N)n3CCO)CS[C@H]12)c1csc(N)n1 [Cefoselis Sulfate] | 0.03
19 | CCC1(c2ccccc2)C(=O)NCNC1=O [Primidone] | -0.16
20 | C1CCN2C[C@@H]3C[C@@H](CN4CCCC[C@@H]34)[C@H]2C1 [(-)-Sparteine Sulfate] | -0.7

Row | Structure (SMILES) | z-score of subpopulation abundance
21 | C=CCN1CCCC1CNC(=O)c1cc2nn[nH]c2cc1OC (stereo not given) [Alizapride HCl] | 0.74
22 | CCn1cc(C(=O)O)c(=O)c2cc(F)c(N3CCN(C)CC3)cc21 [Pefloxacin Mesylate] | 0.14
23 | CCCCOc1cc(C(=O)OCCN(CC)CC)ccc1N [Oxybuprocaine HCl] | -0.29
24 | CC(C(=O)O)c1cccc(C(=O)c2ccccc2)c1 (stereo not given) [Ketoprofen] | -0.65
25 | CC[N+](CC)(CC)CC [Tetraethylammonium bromide] | 1.19
26 | O=c1ccn(C2CC(O)C(CO)O2)c(=O)[nH]1 (stereo not given) [2-deoxyuridine] | -1.16
27 | CCN1CCN(C(=O)N[C@@H](C(=O)N[C@@H]2C(=O)N3C(C(=O)O)=C(CSc4nnnn4C)CS[C@H]23)c2ccc(O)cc2)C(=O)C1=O [Cefoperazone] | -0.72
28 | CCCCCCCCCC(=O)NC1C(Oc2c3cc4cc2Oc2ccc(cc2Cl)C(OC2OC(CO)C(O)C(O)C2NC(C)=O)C2NC(=O)C(NC(=O)C4NC(=O)C4NC(=O)C(Cc5ccc(c(Cl)c5)O3)NC(=O)C(N)c3ccc(O)c(c3)Oc3cc(O)cc4c3)c3ccc(O)c(c3)-c3c(OC4OC(CO)C(O)C(O)C4O)cc(O)cc3C(C(=O)O)NC2=O)OC(CO)C(O)C1O (stereo not given) [Teicoplanin] | -0.01
29 | C[C@]12CC[C@@H]3c4ccc(O)cc4CC[C@H]3[C@@H]1CC[C@@H]2OC(=O)CCC1CCCC1 [Estradiol Cypionate] | 0.71
30 | COC(=O)C1=C(C)NC(C)=C(C(=O)OC2CCCN(Cc3ccccc3)C2)C1c1cccc([N+](=O)[O-])c1 (stereo not given) [Benidipine HCl] | -1.06
31 | CN1[C@@H]2CC[C@H]1C[C@@H](OC(c1ccccc1)c1ccccc1)C2 [Benztropine mesylate] | -0.32
32 | CC[C@H](C)C[C@H](C)CCCCCCCCC(=O)N[C@H]1C[C@@H](O)[C@@H](NCCN)NC(=O)[C@@H]2[C@@H](O)CCN2C(=O)[C@H]([C@H](O)CCN)NC(=O)[C@H]([C@H](O)[C@@H](O)c2ccc(O)cc2)NC(=O)[C@@H]2C[C@@H](O)CN2C(=O)[C@H]([C@@H](C)O)NC1=O [Caspofungin Acetate] | -3.79
33 | C#C[C@]1(O)CC[C@H]2[C@@H]3CCC4=CC(=O)CC[C@@H]4[C@H]3C(=C)C[C@@]21CC [Etonogestrel] | 1.19
34 | COC1C(O)CC(=O)OC(C)CC=CC=CC(OC2CCC(N(C)C)C(C)O2)C(C)CC(CC=O)C1OC1OC(C)C(OC2CC(C)(O)C(O)C(C)O2)C(N(C)C)C1O (stereo not given) [Spiramycin] | 0.01
35 | CC(c1cc2ccccc2s1)N(O)C(N)=O (stereo not given) [Zileuton] | 0.31
36 | O=C1c2cccc3c2[C@H](CCC3)CN1[C@@H]1CN2CCC1CC2 [Palonosetron HCl] | 0.17
37 | Cc1c[nH]c(=O)[nH]c1=O [Thymine] | 0.76
38 | C[C@@H](O)[C@H]1C(=O)N2C(C(=O)O)=C([C@H]3CCCO3)S[C@H]12 [Faropenem Sodium] | 1.08
39 | CC1(C)[C@H](C(=O)O)N2C(=O)C[C@H]2S1(=O)=O [Sulbactam sodium] | 1.59
40 | C[C@H](Nc1ncnc2nc[nH]c12)c1cc2cccc(Cl)c2c(=O)n1-c1ccccc1 [Duvelisib (IPI-145, INK1197)] | 0.89
